Screens (PubChem BioAssay)
FLuc inh: inhibitors of firefly luciferase | Potency, µM (titrated, usually from 57.1 µM), for the others: at the highest dose activity change, negative = inhibition, actives largely listed as inhibitors | P08659 | hit rate 2.2% among 72,000 | purified firefly luciferase, luminescence, 8 min; note: potency is the fitted concentration of half-maximal effect; % is set by controls: 0 for no effect and ±100 for the full control effect; nearly all actives have a fitted effect of over 40% in size
Target sequence (P08659 whole entry, looked up): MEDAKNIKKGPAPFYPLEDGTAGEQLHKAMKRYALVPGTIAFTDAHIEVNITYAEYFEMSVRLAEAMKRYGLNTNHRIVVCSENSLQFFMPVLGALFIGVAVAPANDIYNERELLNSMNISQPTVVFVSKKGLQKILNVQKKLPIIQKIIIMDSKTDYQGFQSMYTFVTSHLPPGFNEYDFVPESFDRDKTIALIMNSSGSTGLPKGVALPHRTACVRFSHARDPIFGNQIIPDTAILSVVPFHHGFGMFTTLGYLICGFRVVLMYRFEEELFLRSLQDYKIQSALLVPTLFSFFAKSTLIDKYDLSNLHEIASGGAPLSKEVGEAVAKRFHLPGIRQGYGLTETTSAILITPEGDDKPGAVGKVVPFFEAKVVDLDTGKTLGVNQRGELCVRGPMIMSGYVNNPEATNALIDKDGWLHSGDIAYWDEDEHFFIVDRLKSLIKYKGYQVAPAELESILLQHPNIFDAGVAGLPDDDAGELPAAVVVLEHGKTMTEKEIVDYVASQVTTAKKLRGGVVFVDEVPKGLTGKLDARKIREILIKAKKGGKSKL
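Compounds were tested as concentration series (qHTS) against purified P. pyralis luciferase with luciferin and 10 uM ATP in 50 mM imidazole pH 7.2, 50 mM KCl, 7 mM MgCl2, 0.01% Tween 20, 0.05% BSA. Luminescence was read after 8 min at ambient temperature.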
GFP derepression: derepresses silenced GFP locus in mouse C127i cells; mouse C127i GFP locus derepression, cytometry, 30 h; Potency, µM (doses to about 46.1 µM), inactives show at the highest dose GFP derepression (activation); hit rate 0.09% among 68,000; AID 597; note: % of control where 0% means no effect
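Locus derepression in mouse mammary C127i cells whose integrated CMV-GFP reporter is normally silent; GFP expression after 30 h compound treatment was quantified by counting fluorescent cells.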
HBB splice mod: modulators of hemoglobin beta chain splicing; HBB splicing reporter cell assay, activation; EGFP reporter with mutant IVS2-654 intron; response scale: normalised to 500 nM splice-correcting PNA; Potency, µM (top dose mostly 46.1 µM), without a hit: top-dose activation, hits mostly activators; hit rate 0.06% among 65,000; note: potency is the fitted concentration of half-maximal effect; 0% is about no effect
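Compounds were applied for 2 days to HeLa EGFP-654 cells, 500/well in Optimem with 2% FCS. The reporter's EGFP is disrupted by mis-splicing of beta-globin intron IVS2-654. Readout: summed well GFP fluorescence from 488 nm laser scanning; reference was 500 nM antisense […] 654 PNA.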
Bst PK mod: pyruvate kinase (B. stearothermophilus) modulation; Potency, µM; purified pyruvate kinase, luminescence ATP production; ribose 5-phosphate activator present at AC10; hit rate 1.2% among 51,000; in the data active = potency below about 11 µM; inconclusive = mostly about 12 µM to 25 µM;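 the screen sought inhibitors and activators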;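 note: potency is the fitted concentration of half-maximal effect; scaled between full activation by ribose 5 phosphate and full inhibition by luteolin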
The depositor's hits bear a star; i = inactive; ? = inconclusive; · = no result given; [ ] = remark or other dose. An excerpt weighted towards active compounds, which were near 2.6% of everything screened. Unless noted, calls come from the whole dose curve; as a rule, active = well fitted curve in the direction sought with a large enough effect; inconclusive = small, poorly fitted or top-dose-only effect, or another doubt; inactive = no such curve, though single readings can be large; an effect the other way counts as inactive or inconclusive.

SMILES	FLuc inh	GFP derepression	HBB splice mod	Bst PK mod
Cc1c(CCC#N)c(N2CCN(C3CCCCC3)CC2)n2c(nc3ccccc32)c1C#N	2.2%[25.5 µM]	2.4%[20.6 µM]	·	>25.6
CCC(=O)Nc1ncnc2ncn(C(=O)CC)c12	2.1%[11.4 µM]	-2.2%[9.22 µM]	4.2%[9.22 µM]	·
O=C(Nc1ccccc1)N1CCCC2(CCN(C(=O)c3csnn3)CC2)C1	1.0%[11.4 µM]	-2.3%[9.22 µM]	3.8%	·
COc1ncc2ncc(=O)n(C)c2n1	-1.1%[11.4 µM]	5.0%[9.22 µM]	1.7%	·
Cc1ccc(/C=N/c2sc3c(c2C#N)CCC3)s1	1.58µM*	-0.4%	-0.7%	4.29*
Oc1[nH]c2ccccc2c1C=Nc1ccc2c(c1)OCCO2	3.98µM*	0.0%	9.6%	3.15*
CC(=O)c1ccc(-c2nc3ccccc3n2C)o1	1.4%	2.4%	-1.4%	>57
O=C(Nc1ccc(-c2cn3ccccc3n2)cc1)c1cc(Br)ccc1O	-1.6%[11.4 µM]	0.0%[9.22 µM]	1.9%[9.22 µM]	·
COc1ccc(C(=O)/C=C/N2CCCCC2)cc1OC	-22.5%	-1.5%	-0.4%[0.0738 µM]	·
O=C(Nc1cccnc1)c1ccc(Oc2ccccc2)cc1	12.6µM*	0.0%	-0.8%	i
CCc1ccc2[nH]c(=O)c(CN(CCCN3CCOCC3)C(=O)Nc3ccc(Cl)cc3)cc2c1	-0.6%	-2.0%	·	6.62*
CCOC(=O)c1oc2nc3c(cc2c1N)COC(C)(C)C3	-27.1%	0.0%	-0.2%[57.5 µM]	>11.4
CC(C)C(NC(=O)C1CCCCC1)C(=O)Nc1ccc2c(c1)OCCO2 (stereo unspecified)	12.6µM*	0.0%	-3.5%	?
c1nc(NC2CCNCC2)c2cc(-c3ccoc3)ccc2n1	1.7%[2.29 µM]	-2.9%[9.22 µM]	-0.5%	·
Cc1cc(=O)[nH]c(SCCOc2ccc(OC(C)C)cc2)n1	15.8µM*	-3.2%	0.3%	·
COc1ccc(-c2cc(CCCC(=O)NCCc3ccc(OC)cc3OC)no2)cc1	-9.8%	0.5%	-0.5%[0.369 µM]	>57
Cc1c(-c2nc(N)nc(Nc3ccccc3F)n2)oc2ccccc12	12.6µM*	0.0%	1.7%	·
Brc1ccc(-c2nc(-c3ccncc3)no2)o1	-1.8%	-1.1%	0.0%	>57
CCOc1ncccc1C(=O)Nc1ccc(-c2cn3ccsc3n2)cc1	-0.4%	0.0%	0.3%[57.5 µM]	>57
COc1cccc(-c2cc(C(=O)N3CCCCCC3)no2)c1	7.94µM*	6.5%	-0.4%	·
Cc1cccc2nc(=S)n(C(=O)c3ccco3)n12	2µM*	2.6%	2.1%[57.5 µM]	?
COCCn1c(SCC(=O)c2ccc3c(c2)OCCO3)nnc1-c1ccco1	-4.3%	-2.5%	1.0%	>57
CCCCC(=O)Nc1cccc(-c2cn3ccsc3n2)c1	12.6µM*	-1.1%	-1.2%	i
O=C(CSc1nc2ccccc2nc1SCC(=O)N1CCOCC1)N1CCOCC1	-3.4%	-2.2%	-0.4%[9.22 µM]	·
c1c2c(cc3sc(N4CCCCC4)nc13)OCO2	6.31µM*	-2.6%	0.0%	6.18*
SMILES	FLuc inh	GFP derepression	HBB splice mod	Bst PK mod
Cn1c(SCc2ccc(C#N)cc2Cl)nc2ccccc21	15.8µM*	-3.1%	-6.7%	·
CC(C)(C)c1ccc(OCC(=O)O)c(Cl)c1	1.3%[11.4 µM]	-2.2%[9.22 µM]	2.9%[9.22 µM]	·
O=C(Nc1ccc2nc3n(c(=O)c2c1)CCCCC3)c1ccccn1	12.6µM*	0.0%	-0.7%	·
CCCn1c(NCc2cccc(OC)c2OC)nc2ccccc21	-9.5%	-2.3%	0.2%[57.5 µM]	>57
COc1ccc(NC(=O)c2ocnc2C)cc1OC	-3.0%	4.1%	2.9%[1.84 µM]	>57
COc1ccc(-c2cc(-c3ccc(OC)cc3)[nH]n2)cc1	15.8µM*	-1.0%	0.3%	2.14*
Cc1ccc(-n2c(C)cc(C(=O)CSc3nncs3)c2C)cc1	25.1µM*	1.0%	-0.5%[57.5 µM]	i
c1cncc(Nc2nc(-c3cccnc3)cs2)c1	-2.7%	0.0%	3.0%	·
COc1cccc(-c2cc(C(=O)N3CCCc4ccccc43)no2)c1	-22.9%	4.2%	1.7%	·
Cn1c(SCC(=O)c2ccc3c(c2)OCO3)nnc1-c1ccccn1	1.2%	0.0%	-1.4%	>57
CCCOC(=O)CN1C(=O)c2ccccc2C1=O	-1.3%	0.3%	·	>57
O=C(Cn1cnc2ccccc2c1=O)Nc1ccc2c(c1)OCCO2	12.6µM*	0.0%	-1.3%	i
Cc1cc(C)n(-c2nncc(-c3ccccc3)n2)n1	-6.3%	0.0%	-0.7%[9.22 µM]	·
NC1=NC2(CCN(Cc3ccccc3)CC2)n2c(nc3ccccc32)N1	-2.1%	-2.2%	0.4%[57.5 µM]	6.86*
O=C(Nc1cccnc1)c1cn(-c2ccccc2)nc1-c1cccs1	10µM*	-2.6%	-1.7%	10.2*
O=C(CC(=O)c1ccccc1)Nc1ccc2c(c1)OCCO2	20µM*	1.2%	-1.9%	·
COc1cccc(NC(=O)c2ccc(CN3CCOCC3)cc2)c1	?	0.6%	-0.2%[57.5 µM]	·
COCC(=O)Nc1ccc(N(C)C)cc1	-1.6%	0.0%	5.2%	>57
c1ccc(Nc2ncnc3c2oc2ccccc23)cc1	-9.8%	0.0%	-0.6%	5.44*
Cc1cc(C)cc(Nc2ncc3c(n2)CCCC3=O)c1	12.6µM*	1.6%	2.4%[1.84 µM]	·
Cc1cc(C)c(C(=O)COC(=O)Cn2cnnn2)cc1C	2.8%	1.2%	-2.2%	>57
CCOc1ccc2nc(NC(=O)c3ccc(S(=O)(=O)N4CCOCC4)cc3)sc2c1	0.2%	-1.2%	-1.7%	>57
Clc1ccccc1-c1nc(-c2ccncc2)no1	-24.2%[11.4 µM]	6.9%[9.22 µM]	3.1%[9.22 µM]	·
COc1ccccc1C(=O)Nc1cccc(-c2cn3ccsc3n2)c1	12.6µM*	2.0%	-0.6%	?
O=c1c2c(nc3cc(-c4ccc(F)cc4)[nH]n13)CCCC2	7.94µM*	0.0%	-0.3%[57.5 µM]	5.32*
SMILES	FLuc inh	GFP derepression	HBB splice mod	Bst PK mod
CCOC(=O)c1cnc(SCc2ccccc2)nc1N	15.8µM*	-5.8%	-0.6%	·
N=C(N)c1ccc(N2CCN(C3CCN(CC(=O)O)CC3)CC2)cc1	·	·	0.1%	·
Fc1ccccc1CSc1ncnc2c1oc1ccccc12	12.6µM*	0.0%	-2.2%	?
N#Cc1c(/N=C/c2ccco2)sc2c1CCC2	2.51µM*	-3.7%	-0.4%	·
Cc1c(N=Cc2ccc(Cl)o2)c(=O)n(-c2ccccc2)n1C	1.1%	2.3%	-1.4%	>57
O=C(c1cc(-c2ccc(F)cc2)on1)N1CCCC1	12.6µM*	0.0%	-3.5%	·
CN(C)Cc1ccc(-c2cc3onc(-c4ccccc4)c3c(=O)n2C)cc1	3.98µM*	-3.4%[9.22 µM]	1.6%[9.22 µM]	·
CCOCCOC(=O)COc1ccc(N2C(=O)c3ccccc3C2=O)cc1	15.8µM*	-1.5%	-2.5%[0.0738 µM]	·
Cc1cc(=O)[nH]c(SCCOc2ccc3c(c2)CCC3)n1	-0.5%	-1.3%	0.3%	>57
O=C(Nc1ccc(-c2cn3ccsc3n2)cc1)C1COc2ccccc2O1 (stereo unspecified)	-23.9%	0.0%	-0.3%[57.5 µM]	·
CN(C)c1ccc(NC(=O)CCCc2ccccc2)cc1	25.1µM*	-3.2%	0.0%	·
